Experiment [1] can be described thus: qHTS for Inhibitors of the Functional Ribonucleoprotein Complex (vRNP) of Lassa (LASV) Arenavirus: LASV Primary Screen - GLuc reporter signal (AID 1347082; further: series mostly up to about 57 µM; nearly all actives have a fitted effect of over 60% in size). (In qHTS, concentration-response curves come from the screen itself.)
Experiment [2] in a line: qHTS for Inhibitors of the Functional Ribonucleoprotein Complex (vRNP) of Lassa (LASV) Arenavirus: Viability assay - alamar blue signal for LASV Primary Screen (AID 1347083). Further: nearly all actives have a fitted effect of over 80% in size. Further: potency means the concentration at half of the fitted maximal effect.
A short description of experiment [3]: qHTS for Inhibitors of the Functional Ribonucleoprotein Complex (vRNP) of Lymphocytic Choriomeningitis Arenaviruses (LCMV): Viability assay - alamar blue signal for LCMV Primary Screen (AID 1347085). Further: nearly all actives have a fitted effect of over 80% in size. Further: potency means the concentration at half of the fitted maximal effect.

Results filed as inconclusive are left out. Active and inactive are the calls of the source. The call rests on the fitted dose curve; tested in HEK293 reporter line.

For the compound `Cc1cc(C(C)(C)C)cc(C)c1CC1=NCCN1`, the Potency entry in experiment [1], in experiment [2] and in experiment [3] was “inactive” in each case.
In the case of `C[C@]12CCC(=O)C=C1CC[C@@H]1[C@@H]2CC[C@@]2(C)[C@H]1CC[C@]2(O)C(=O)CO`, the Potency entry in experiment [1], in experiment [2] and in experiment [3] was “inactive” each time.
Regarding `CC(=O)N(CC(O)CN(C(C)=O)c1c(I)c(C(=O)NCC(O)CO)c(I)c(C(=O)NCC(O)CO)c1I)c1c(I)c(C(=O)NCC(O)CO)c(I)c(C(=O)NCC(O)CO)c1I` (stereo unspecified), the Potency entry in experiment [1], in experiment [2] and in experiment [3] was “inactive” each time.
Turning to `CCOC(=O)[C@H](CCc1ccccc1)N[C@H]1CS[C@H](c2cccs2)CN(CC(=O)O)C1=O`, the Potency result in experiment [1], in experiment [2] and in experiment [3] was “inactive” each time.
In the case of `COC(=O)Nc1nc2ccc(Sc3ccccc3)cc2[nH]1`, in experiment [1], the Potency entry is “inactive”. The Potency in experiment [2] and in experiment [3] was 5.44 µM (active) in each case.
In the case of `CCCCCCOC(=O)NC(=N)c1ccc(NCc2nc3cc(C(=O)N(CCC(=O)OCC)c4ccccn4)ccc3n2C)cc1`, the Potency result in experiment [1], in experiment [2] and in experiment [3] was “inactive” throughout.
Turning to `CCCCN(CCCC)CCC(O)c1cc2c(Cl)cc(Cl)cc2c2cc(C(F)(F)F)ccc12` (stereo unspecified), the Potency result in experiment [1], in experiment [2] and in experiment [3] was “inactive” throughout.
As to `CC1(C)[C@@H]2CC[C@@]1(C)C(=O)C2`, the Potency result in experiment [1], in experiment [2] and in experiment [3] was “inactive” throughout.
In the case of `Cc1cc(C)c(/C=C2\C(=O)Nc3ccccc32)[nH]1`, the Potency result in experiment [1], in experiment [2] and in experiment [3] was “inactive” each time.
With `O=C(NC1CCN(CCc2c[nH]c3ccccc23)CC1)c1ccccc1`, the Potency entry in experiment [1], in experiment [2] and in experiment [3] was “inactive” each time.
Regarding `OC(CCN1CCCCC1)(c1ccccc1)c1ccccc1`, the Potency entry in experiment [1], in experiment [2] and in experiment [3] was “inactive” in each case.
Turning to `Brc1c(NC2=NCCN2)ccc2nccnc12`, the Potency entry in experiment [1], in experiment [2] and in experiment [3] was “inactive” each time.

These data come from PubChem BioAssay (NCATS).
